Values joined by “and” are separate entries in the source; they are usually repeats but may differ in a detail not shown here. Equal values may be shown once. Hit rate of the full screen: of about 5,500 compounds, about 2,000 (36%) were called active. Another 18% or so got no clear call; they are omitted. The list shows a part of the results. Unmarked numbers belong to inactive results. Rule as the data show it: active = normalized growth mostly below about 0.91 (no sharp cut-off); inconclusive = no clear call, values can overlap the other calls; inactive = mostly above about 0.92.
Assay: chemical genetic growth profiling, strain panel (AID 1159580);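 also: tested at 20 µM; growth read once vehicle control cultures reached saturation at 30 °C; 1 = growth at the plate median or of vehicle wells; lower values mean less growth of the strain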
Details: S. cerevisiae deletion strains, growth OD

CC(C)c1c(O)ccc2c1CCC1C(C)(C)CCC[C@]21C (stereo partly specified)
normalized growth (locus YAL013W, strain DEP1, stronger effect = lower value): 0.063 (active)
normalized growth (locus YAL021C, strain ccr4, stronger effect = lower value): 0.888 (active)
normalized growth (locus YAL026C, strain drs2, stronger effect = lower value): 0.451 (active)
normalized growth (locus YAL030W, strain snc1, stronger effect = lower value): 0.319 (active)
normalized growth (locus YBL061C, strain skt5, stronger effect = lower value): 0.329 (active)
normalized growth (locus YBR009C, strain hhf1, stronger effect = lower value): 0.182 (active)
normalized growth (locus YBR021W, strain FUR4, stronger effect = lower value): 0.517 (active)
normalized growth (locus YBR023C, strain chs3, stronger effect = lower value): 0.43 (active)
normalized growth (locus YBR171W, strain sec66, stronger effect = lower value): 0.606 (active)
normalized growth (locus YBR229C, strain ROT2, stronger effect = lower value): 0.245 (active)
normalized growth (locus YBR231C, strain swc5, stronger effect = lower value): 0.258 (active)
normalized growth (locus YBR279W, strain paf1, stronger effect = lower value): 0.769 (active)
normalized growth (locus YCL011C, strain gbp2, stronger effect = lower value): 0.365 (active)
normalized growth (locus YCL016C, strain dcc1, stronger effect = lower value): 0.353 (active)
normalized growth (locus YCL029C, strain bik1, stronger effect = lower value): 0.29 (active)
normalized growth (locus YCL069W, strain vba3, stronger effect = lower value): 0.932
normalized growth (locus YCR088W, strain abp1, stronger effect = lower value): 0.848 (active)
normalized growth (locus YDL005C, strain med2, stronger effect = lower value): 0.961
normalized growth (locus YDL035C, strain GPR1, stronger effect = lower value): 0.118 (active)
normalized growth (locus YDL040C, strain nat1, stronger effect = lower value): 0.749 (active)
normalized growth (locus YDL074C, strain BRE1, stronger effect = lower value): 0.111 (active)
normalized growth (locus YDL101C, strain DUN1, stronger effect = lower value): 0.185 (active)
normalized growth (locus YDL134C, strain PPH21, stronger effect = lower value): 0.0876 (active)
normalized growth (locus YDL185W, strain tfp1, stronger effect = lower value): 0.135 (active)
normalized growth (locus YDL192W, strain arf1, stronger effect = lower value): 0.139 (active)
normalized growth (locus YDR001C, strain nth1, stronger effect = lower value): 1
normalized growth (locus YDR069C, strain doa4, stronger effect = lower value): 0.842 (active)
normalized growth (locus YDR101C, strain arx1, stronger effect = lower value): 0.43 (active)
normalized growth (locus YDR137W, strain rgp1, stronger effect = lower value): 0.134 (active)
normalized growth (locus YDR150W, strain NUM1, stronger effect = lower value): 0.399 (active)
normalized growth (locus YDR159W, strain sac3, stronger effect = lower value): 0.304 (active)
normalized growth (locus YDR162C, strain NBP2, stronger effect = lower value): 0.0592 (active)
normalized growth (locus YDR195W, strain ref2): 0.163 (active)
normalized growth (locus YDR297W, strain sur2, stronger effect = lower value): 0.353 (active)
normalized growth (locus YDR318W, strain mcm21, stronger effect = lower value): 0.182 (active)
normalized growth (locus YDR334W, strain swr1, stronger effect = lower value): 0.974
normalized growth (locus YDR335W, strain msn5, stronger effect = lower value): 0.863 (active)
normalized growth (locus YDR388W, stronger effect = lower value): 0.38 (active)
normalized growth (locus YDR392W, strain spt3, stronger effect = lower value): 0.141 (active)
normalized growth (locus YDR502C, strain sam2, stronger effect = lower value): 0.185 (active)
normalized growth (locus YEL003W, strain gim4, stronger effect = lower value): 0.543 (active)
normalized growth (locus YEL037C, strain rad23, stronger effect = lower value): 0.991
normalized growth (locus YEL061C, strain CIN8 (second series), stronger effect = lower value): 0.667 (active)
normalized growth (locus YER015W, strain faa2, stronger effect = lower value): 0.548 (active)
normalized growth (locus YER016W, strain bim1, stronger effect = lower value): 0.302 (active)
normalized growth (locus YER110C, stronger effect = lower value): 0.713 (active)
normalized growth (locus YER111C, strain swi4, stronger effect = lower value): 0.971
normalized growth (locus YER155C, strain BEM2 (second series), stronger effect = lower value): 0.925
normalized growth (locus YER155C, strain BEM2, stronger effect = lower value): 0.0776 (active)
normalized growth (locus YER167W, strain BCK2, stronger effect = lower value): 0.0994 (active)
normalized growth (locus YFR010W, strain ubp6, stronger effect = lower value): 0.929
normalized growth (locus YGL078C, strain dbp3, stronger effect = lower value): 0.835 (active)
normalized growth (locus YGL086W, strain mad1, stronger effect = lower value): 0.135 (active)
normalized growth (locus YGL167C, strain pmr1, stronger effect = lower value): 0.248 (active)
normalized growth (locus YGL173C, strain kem1, stronger effect = lower value): 0.947
normalized growth (locus YGL227W, strain vid30, stronger effect = lower value): 0.691 (active)
normalized growth (locus YGL240W, strain doc1, stronger effect = lower value): 0.822 (active)
normalized growth (locus YGL248W, strain PDE1, stronger effect = lower value): 0.113 (active)
normalized growth (locus YGL253W, strain hxk2, stronger effect = lower value): 0.67 (active)
normalized growth (locus YGR135W, strain pre9, stronger effect = lower value): 0.373 (active)
normalized growth (locus YGR252W, strain gcn5, stronger effect = lower value): 0.212 (active)
normalized growth (locus YHR013C, strain ard1, stronger effect = lower value): 0.548 (active)
normalized growth (locus YHR027C, strain rpn1, stronger effect = lower value): 0.527 (active)
normalized growth (locus YHR030C, strain SLT2, stronger effect = lower value): 0.06 (active) and 0.129 (active)
normalized growth (locus YHR079C, strain IRE1 (second series), stronger effect = lower value): 0.335 (active)
normalized growth (locus YHR079C, strain IRE1, stronger effect = lower value): 0.215 (active)
normalized growth (locus YHR094C, strain hxt1, stronger effect = lower value): 0.272 (active)
normalized growth (locus YHR129C, strain ARP1, stronger effect = lower value): 0.0824 (active)
normalized growth (locus YHR142W, strain chs7, stronger effect = lower value): 0.682 (active)
normalized growth (locus YHR200W, strain rpn10, stronger effect = lower value): 0.309 (active)
normalized growth (locus YIL066C, strain RNR3, stronger effect = lower value): 0.111 (active)
normalized growth (locus YIL073C, strain SPO22, stronger effect = lower value): 0.181 (active)
normalized growth (locus YIL125W, strain kgd1, stronger effect = lower value): 0.395 (active)
normalized growth (locus YIR030C, strain dcg1, stronger effect = lower value): 0.292 (active)
normalized growth (locus YJL092W, strain hpr5, stronger effect = lower value): 0.926
normalized growth (locus YJL095W, strain BCK1 (second series), stronger effect = lower value): 0.103 (active)
normalized growth (locus YJL095W, strain BCK1, stronger effect = lower value): 0.0705 (active) and 0.204 (active)
normalized growth (locus YJL115W, strain asf1, stronger effect = lower value): 1.02
normalized growth (locus YJL129C, strain trk1, stronger effect = lower value): 0.259 (active)
normalized growth (locus YJL134W, strain LCB3, stronger effect = lower value): 0.373 (active)
normalized growth (locus YJL154C, strain vps35, stronger effect = lower value): 1.01
normalized growth (locus YJL164C, strain tpk1, stronger effect = lower value): 0.197 (active)
normalized growth (locus YJL166W, strain qcr8, stronger effect = lower value): 0.32 (active)
normalized growth (locus YJL168C, strain set2, stronger effect = lower value): 0.725 (active)
normalized growth (locus YJL187C, strain SWE1 (second series), stronger effect = lower value): 0.117 (active)
normalized growth (locus YJL187C, strain SWE1, stronger effect = lower value): 0.403 (active)
